Compound activity: PubChem BioAssay, National Center for Advancing Translational Sciences (NCATS)
HT1080-NT tox: kills 2HG-producing HT-1080-NT fibrosarcoma cells | HT-1080-NT fibrosarcoma viability, CellTiter-Glo ATP luminescence, 48 h | Potency, µM (highest dose often 46.1 µM), for the others: top-dose activity, negative = less viability, most hits filed as cytotoxic | hit rate 1.6% among 360,000 | AID 686970;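 further: NT is the 2HG producing partner of a matched IDH1 knockdown line; potency means the concentration at half of the fitted maximal effect; 0% = DMSO-treated cells and -100% = media-only wells without cells; nearly all actives have a fitted effect of over 55% in size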
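Read-out is CellTiter-Glo luminescence after 10 minutes at room temperature, following 48 hours' compound treatment of HT-1080-NT cells (750 cells/well, RPMI, 5% FBS, 37 degrees C).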
HT1080 IDH1KD tx: toxicity to HT-1080 IDH1 knockdown cells (counter line). HT-1080 IDH1 knockdown viability, ATP luminescence, 48 h. Potency, µM (titrated, usually from 46.1 µM), inactives show at the top dose activity, negative = toxicity, usual class: cytotoxic. hit rate 2% among 360,000. AID 686971;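 further: potency means the concentration at half of the fitted maximal effect; 0% = DMSO wells and -100% = cell-free medium wells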
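Assay cells: HT-1080 with IDH1 knockdown, 750 per well, RPMI/5% FBS. Exposure: 48 h at 37 °C following 2 h pre-incubation. Read: CellTiter-Glo luminescence; fitted concentration-response, curve class assigned.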
IL1B secr inh: blocks inflammasome-driven IL-1 beta release | hit rate 4.7% among 360,000 | activity change, % at 57.5 µM | THP-1 LPS/ATP IL-1B secretion, AlphaLISA, 16 h; hits give low values; in the data active means activity change below about -50%; inconclusive means mostly about -30% to -49%
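Secreted IL-1B measured by AlphaLISA bead assay after 16 h compound exposure of THP-1 cells; compounds (final up to 57.5 uM) added 1 h before LPS (250 ng/mL) and ATP (1.25 mM) stimulation; lower signal means less secretion.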
DT40 TDP1 CPT: DT40-hTDP1 cell growth loss with CPT; chicken DT40 Tdp1-/-;hTDP1 cells + 20 nM CPT, ATP luminescence, 48 h; Potency, µM (highest dose often 46.2 µM), without a hit: at the top dose activity change, negative = growth inhibition, most hits filed as inhibitors; hit rate 12% among 420,000; AID 686979; further: potency means the concentration at half of the fitted maximal effect; nearly all actives have a fitted effect of over 55% in size
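Cell growth measured by CellTiter-Glo luminescence after a minimum 48 h, 37 C compound exposure with 20 nM CPT in Tdp1-knockout DT40 cells stably expressing hTDP1, seeded 400/well; qHTS titration format.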
TDP1 cell noCPT: qHTS for Inhibitors of human tyrosyl-DNA phosphodiesterase 1 (TDP1): qHTS in cells in absence of CPT. Potency, µM (series often up to 46.2 µM), for inactives: at the highest dose activity change, negative = growth inhibition, actives largely listed as inhibitors. hit rate 15% among 420,000. DT40 Tdp1-/- hTDP1 cells, no CPT, ATP luminescence, 48 h; further: potency means the concentration at half of the fitted maximal effect; nearly all actives have a fitted effect of over 55% in size
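Stably hTDP1-transfected Tdp1-null chicken DT40 cells were treated with library compounds minus camptothecin and grown for at least 48 hr at 37 °C, after which cellular ATP was quantified by luminescence.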
Active calls of the source: *; ? = inconclusive; / = no result given; ! = not active in a repeat; [ ] = remark or other dose. The list is not random: actives were taken first. Their share in the collection is about 19%. Unless noted, the call rests on the fitted dose curve; in most records, active means well fitted curve in the direction sought with a large enough effect; inconclusive means small, poorly fitted or top-dose-only effect, or another doubt; inactive means no such curve, though single readings can be large; an effect the other way counts as inactive or inconclusive. Unless noted, on the % scale 0 is the no-effect control and ±100 the full control effect.

SMILES	HT1080-NT tox	HT1080 IDH1KD tx	IL1B secr inh	DT40 TDP1 CPT	TDP1 cell noCPT
O=C(OCCN1C(=O)c2cccc3c(N4CCOCC4)ccc(c23)C1=O)c1ccc(Cl)cc1Cl	1.8µM*	2.3µM*	9	3.7µM*	4.1µM*
O=C(Cc1ccc(Cl)cc1)SCc1ccccc1	16%	11%	7	-9%	4%
Cn1cnnc1SCC(=O)NNC(=O)c1ccc(Cl)cc1	-3%	-4%	5	-8%	0%
Cc1cnc(C)c(-c2cc(F)cc3c2OC(CNC(=O)Cc2ccccc2C)C3)n1 (stereo unspecified)	/	/	/	2%[9.04 µM]	?
O=S(=O)(c1cc(F)ccc1F)N1CCN(c2ncnc3ccccc23)CC1	?	?	72	2.3µM*	2.1µM*
COc1cc(CN2CC(=O)N(c3cc(Cl)ccc3C)C2=S)cc(OC)c1OC	-27%	-3%	9	21µM*	21µM*
O=C(Nc1scc(-c2ccc(Br)cc2)c1C(=O)O)c1ccccc1F	?	?	/	?	16µM*
CN(CCCNC(=O)c1cc2c(=O)n(C)c3ccccc3c2s1)Cc1ccccc1	/	/	/	4.6µM*	15µM*
O=C(Nc1ccccc1)c1ccc(-n2nncc2-c2ccccc2)cc1	/	/	/	10µM*	?
CC(=O)OC1CCC2(C)C(CCC3C2CC(=O)C2(C)C3CC(C3CCCC3=O)C2C(C)=O)C1 (stereo unspecified)	15%	23%	4	-12%	?
CCCNC(=O)/C=C/C(=O)O	12%	1%	8	-3%	-10%
COc1ccc(/C=C/C(=O)N(C)c2ccccc2C(=O)O)cc1	3%	14%	-1	4%	8%
C[C@H](CO)N1C[C@H](C)[C@@H](CN(C)C(=O)NC2CCCCC2)Oc2ccc(NS(C)(=O)=O)cc2C1=O	-15%	2%	-3	20%	3%
O=C(N/N=C/c1ccc(Cl)c([N+](=O)[O-])c1)c1cc(-c2ccccc2)nc2ccccc12	-1%	9%	61	6.5µM*	7.3µM*
Cc1ccc(C(=O)NCc2ccco2)c(C)c1	16%	15%	-5	13%	8%
O=C(COC(=O)Cc1c(Cl)cccc1Cl)Nc1ccc(OC(F)(F)F)cc1	-1%	9%	?	-6%	0%
CCc1cccc2c(C(=O)COC(=O)c3nn(C)c(=O)c4ccccc34)c[nH]c12	-22%	-25%	-6	?	?
Cc1ccc(-c2nnc(Nc3ccc(S(N)(=O)=O)cc3)c3ccccc23)cc1S(=O)(=O)N1CCOCC1	/	/	/	16µM*	?
Cc1ccc(C(=O)N/N=C\c2ccc(-c3ccc([N+](=O)[O-])cc3)o2)cn1	-5%	0%	-14	0%	?
CCOC(=O)c1c(-c2ccc(C)o2)csc1NC(=S)NC(=O)c1cccs1	-20%	-27%	12	?	?
Clc1ss/c(=N\c2ccccn2)c1Cl	8%	11%	-91*	-13%	-15%
CCOC(=O)N/N=C\c1ccc([N+](=O)[O-])o1	-10%	?	37	?	22µM*
Cc1cccc(-c2nc(CCNC(=O)Cc3ccc(F)cc3)cs2)c1	/	/	/	?	23µM*
O=C(CC1N=C2c3ccccc3N=C(SCc3cccc(Cl)c3)N2C1=O)NC1CCCCC1 (stereo unspecified)	/	/	/	16µM*	18µM*
O=C(NC(=S)Nc1ccccc1N1CCOCC1)c1ccc(-c2ccccc2F)o1	7%	14%	-10	13µM*	23µM*
SMILES	HT1080-NT tox	HT1080 IDH1KD tx	IL1B secr inh	DT40 TDP1 CPT	TDP1 cell noCPT
COc1ccc(C(NC(C)=O)c2cc(Cl)c3cccnc3c2O)cc1OC (stereo unspecified)	-15%	-22%	116	7.3µM*	4.6µM*
CCOC(=O)C(CN1CCCC1)c1ccccc1 (stereo unspecified)	3%	4%	20	0%	3%
Cc1ccc(S(=O)(=O)N2C3CCCCC3O[C@H]2CC(=O)c2cccc3ccccc23)cc1 (stereo partly specified)	-1%	-26%	0	?	?
CC(C)NC(=O)N1CC[C@@]2(CCCN(C(=O)c3cc(C(F)(F)F)cc(C(F)(F)F)c3)C2)C1	/	/	/	7%	-25%
COC(=O)c1ccccc1NC(=O)C12CC3CC(C1)CC(n1cnc(Cl)n1)(C3)C2	?	-1%	?	21µM*	16µM*
C=C1CC[C@H](O)C/C1=C/C=C1\CCC[C@]2(C)C([C@H](C)CCCC(C)(C)O)CC[C@@H]12 (stereo partly specified)	/	/	/	0.046µM*!	0.021µM*!
CCOC(=O)C1CCN(C(=O)CSc2nc3ncccc3[nH]2)CC1	1%	8%	5	10%	-17%
CCOc1ccccc1NC(=O)c1ccc(F)c(S(=O)(=O)N2CCC3(CC2)OCCO3)c1	1%[9.24 µM]	-3%	-16	-17%	-23%
Cc1cccc(C)c1NC(=O)c1oc2c(c1C)-c1nn(Cc3ccccc3)cc1CC2	/	/	/	18µM*	15µM*
CCOC(=O)c1c(-c2ccccc2)csc1NC(=O)C(C)NCCCN1CCOCC1 (stereo unspecified)	?	?	-53*	?	?
Cc1ccc2c(c1)N(C(=O)CSc1nncn1C)C(C)(C)c1ssc(=S)c1-2	-23%	-26%	-9	26µM*	?
CCOC(=O)Cc1ccc(NC(=O)NCc2ccc3c(c2)CCN3C(=O)CC)cc1	/	/	/	-17%	-4%
FC(F)(F)c1cc(-c2cccs2)nc2nc(N3CCOCC3)sc12	2%	0%	0	?	?
CCC(C)(C)NC(=O)C(c1ccccc1)N(Cc1cccs1)C(=O)Cn1nnc2ccccc21 (stereo unspecified)	1%	1%	-9	18µM*	?
Cn1cc(-c2nc3cnc(Oc4ccccc4)nc3n(C)c2=O)c2ccccc21	/	/	/	3%	6%
Cc1ccc(NC(=O)CSCC(=O)NCCc2ccccc2)c(C)c1	-7%	6%	-8	-4%	-19%
COc1ccc(S(=O)(=O)N(C)C)cc1NC(=O)COc1ccc2c(c1)CCC2	-9%	-11%	49	-22%	?
Cc1ccc(S(=O)(=O)N2CCN(C(=O)c3c(-c4ccccc4)noc3C)CC2)c(C)c1	21%	21%	31	18µM*	?
CCOC(=O)/C(=C/c1c(C)n(C)c2ccc([N+](=O)[O-])cc12)C(C)=O	16µM*	?	-104*	?	9.2µM*
